“And” between values parts separate entries of the source, which are not always exact repeats. Identical values can stand only once. A structure can be active in one record and inactive in another. The source made the active and inactive calls. Unless noted, calls follow the shape of the dose curve; as a rule, active = well fitted curve in the direction sought with a large enough effect in the repeat runs; inconclusive = weak or mixed curves; inactive = no such curve, though single readings can be large; an effect the other way counts as inactive or inconclusive.
How the values were obtained:
[1] = qHTS assay to identify small molecule antagonists of the glucocorticoid receptor (GR) signaling pathway - cell viability counter screen (AID 720693); also: nearly all actives have a fitted effect of over 55% in size; also: potency is read from the fitted curve at half-maximal effect
[2] = qHTS assay for identifying genotoxic compounds that show differential cytotoxicity against isogenic chicken DT40 cell lines with known DNA damage response pathways - wild type cell line (AID 743012); also: nearly all actives have a fitted effect of over 60% in size; also: potency is read from the fitted curve at half-maximal effect
Outline: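 Viability by ATP luminescence (CellTiter-Glo, 30 min RT) after 40 h compound treatment at 37 C/5% CO2, using 300 parental DNA repair-proficient DT40 cells per well.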

[3] = qHTS assay for identifying genotoxic compounds that show differential cytotoxicity against isogenic chicken DT40 cell lines with known DNA damage response pathways - Rad54/Ku70 mutant cell line (AID 743015); also: nearly all actives have a fitted effect of over 60% in size; also: potency is read from the fitted curve at half-maximal effect
[4] = qHTS assay to identify small molecule antagonists of the androgen receptor (AR) signaling pathway - cell viability counter screen (AID 743033; also: nearly all actives have a fitted effect of over 45% in size; also: potency is read from the fitted curve at half-maximal effect)
[5] = qHTS assay to identify small molecule antagonists of the thyroid receptor (TR) signaling pathway - cell viability counter screen (AID 743064); also: nearly all actives have a fitted effect of over 50% in size; also: potency is read from the fitted curve at half-maximal effect
Outline: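 Counter screen for cytotoxicity: compound plus T3 (1 nM final) on GH3.TRE-Luc cells, 23.5 h at 37 °C, then fluorescence viability readout with CellTiter-Fluor.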

[6] = qHTS assay to identify small molecule antagonists of the thyroid receptor (TR) signaling pathway (AID 743065); also: nearly all actives have a fitted effect of over 55% in size; also: potency is read from the fitted curve at half-maximal effect
Outline: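 GH3.TRE-Luc rat pituitary cells carrying two TR response elements driving luciferase were plated for 4 h, given compound plus 1 nM T3 (final), and incubated 23.5 h at 37 C. ONE-Glo luminescence measured reporter inhibition; CellTiter-Fluor fluorescence tracked cytotoxicity.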

[7] = system: thyroid hormone receptor (rat, GH3 cells); assay: qHTS assay to identify small molecule agonists of the thyroid receptor (TR) signaling pathway (AID 743066; calls by dose curve)
[8] = qHTS assay to identify small molecule antagonists of the estrogen receptor alpha (ER-alpha) signaling pathway - cell viability counter screen (AID 743074; calls by dose curve; also: nearly all actives have a fitted effect of over 45% in size; also: potency is read from the fitted curve at half-maximal effect)
[9] = qHTS assay for identifying genotoxic compounds that show differential cytotoxicity against isogenic chicken DT40 cell lines with known DNA damage response pathways - Rev3 mutant cell line (AID 743014); also: nearly all actives have a fitted effect of over 55% in size; also: potency is read from the fitted curve at half-maximal effect
[10] = target: Estrogen receptor (Homo sapiens) (UniProt P03372); assay: qHTS assay to identify small molecule antagonists of the estrogen receptor alpha (ER-alpha) signaling pathway (AID 743069; active = well fitted curve in the direction sought with a large enough effect in the signal ratio in the repeat runs, not every such curve was filed as active; inconclusive = weak or mixed curves, or effect the other way; inactive = no such curve, though single readings can be large or run the other way; the % refers to the signal ratio; also: potency is read from the fitted curve at half-maximal effect)
Estrogen receptor (Homo sapiens), sequence (P03372 whole entry, looked up): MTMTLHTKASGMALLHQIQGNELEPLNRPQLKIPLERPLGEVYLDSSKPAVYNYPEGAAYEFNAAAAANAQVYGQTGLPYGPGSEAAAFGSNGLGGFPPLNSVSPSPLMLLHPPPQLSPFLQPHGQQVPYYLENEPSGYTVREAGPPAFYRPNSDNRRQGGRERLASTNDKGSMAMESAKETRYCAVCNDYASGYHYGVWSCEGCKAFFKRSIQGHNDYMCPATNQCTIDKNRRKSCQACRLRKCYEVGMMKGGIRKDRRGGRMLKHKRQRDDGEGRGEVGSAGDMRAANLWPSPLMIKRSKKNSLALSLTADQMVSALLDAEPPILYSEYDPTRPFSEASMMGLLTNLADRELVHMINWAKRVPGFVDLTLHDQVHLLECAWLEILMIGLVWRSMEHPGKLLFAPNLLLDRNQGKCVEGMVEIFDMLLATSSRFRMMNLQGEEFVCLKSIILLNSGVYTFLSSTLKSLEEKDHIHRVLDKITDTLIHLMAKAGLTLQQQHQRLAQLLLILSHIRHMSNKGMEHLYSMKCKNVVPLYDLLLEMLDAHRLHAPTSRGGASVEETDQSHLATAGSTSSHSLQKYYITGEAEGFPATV
Outline: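 Screening used a UAS-driven beta-lactamase reporter integrated into HEK293 cells expressing ER-alpha, stimulated with 17beta-estradiol alongside test compounds over 18 hr at 37C; signal came from LiveBLAzer B/G FRET fluorescence.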

[11] = target: Estrogen receptor (Homo sapiens) (UniProt P03372); assay: qHTS assay to identify small molecule agonists of the estrogen receptor alpha (ER-alpha) signaling pathway (AID 743075; calls by dose curve; also: potency is read from the fitted curve at half-maximal effect)
[12] = target: Estrogen receptor (Homo sapiens) (UniProt P03372); assay: qHTS assay to identify small molecule agonists of the estrogen receptor alpha (ER-alpha) signaling pathway using the BG1 cell line (AID 743079); also: nearly all actives have a fitted effect of over 20% in size; also: potency is read from the fitted curve at half-maximal effect
[13] = qHTS assay to identify small molecule antagonists of the estrogen receptor alpha (ER-alpha) signaling pathway using the BG1 cell line (AID 743080; calls by dose curve;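 also: BG1 cells stimulated with 17beta-estradiol alongside compound; nearly all actives have a fitted effect of over 25% in size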; also: potency is read from the fitted curve at half-maximal effect)
Outline: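 Luminescence from a 4×ERE-luciferase reporter in BG1-Luc-4E2 cells served as read-out. Cells, pre-cultured 5 days in stripped-serum phenol-red-free medium, were exposed to compound with 17beta-estradiol co-stimulation for 21.5 h at 37 C.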

[14] = qHTS assay to identify aromatase inhibitors - cell viability counter screen (AID 743084);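 also: cells stimulated with testosterone during compound exposure; nearly all actives have a fitted effect of over 55% in size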; also: potency is read from the fitted curve at half-maximal effect
[15] = qHTS assay to identify small molecule antagonists of the estrogen receptor alpha (ER-alpha) signaling pathway using the BG1 cell line - cell viability counter screen (AID 743081);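 also: compound given together with 17beta-estradiol as the ER stimulus; nearly all actives have a fitted effect of over 45% in size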; also: potency is read from the fitted curve at half-maximal effect
Aromatase (Homo sapiens) = Aromatase (Homo sapiens) (UniProt P11511); assay: qHTS assay to identify aromatase inhibitors (AID 743083); also: nearly all actives have a fitted effect of over 55% in size; also: potency is read from the fitted curve at half-maximal effect
Aromatase (Homo sapiens), sequence (P11511 whole entry, looked up): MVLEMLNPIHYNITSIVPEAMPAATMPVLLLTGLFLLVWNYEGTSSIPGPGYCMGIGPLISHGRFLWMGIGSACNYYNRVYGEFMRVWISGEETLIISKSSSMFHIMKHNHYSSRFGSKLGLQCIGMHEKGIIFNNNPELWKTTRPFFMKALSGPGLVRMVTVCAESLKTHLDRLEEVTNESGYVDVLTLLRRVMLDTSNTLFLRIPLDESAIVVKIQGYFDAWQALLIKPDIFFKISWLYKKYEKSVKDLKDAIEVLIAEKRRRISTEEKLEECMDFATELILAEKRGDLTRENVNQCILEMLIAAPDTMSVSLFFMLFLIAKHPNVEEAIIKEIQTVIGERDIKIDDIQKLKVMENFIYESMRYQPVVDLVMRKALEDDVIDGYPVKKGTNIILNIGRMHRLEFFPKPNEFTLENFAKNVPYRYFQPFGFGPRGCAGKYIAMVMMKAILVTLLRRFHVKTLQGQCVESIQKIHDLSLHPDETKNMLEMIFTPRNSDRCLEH

[16] = target: Androgen receptor (Homo sapiens) (UniProt P10275); assay: qHTS assay to identify small molecule antagonists of the androgen receptor (AR) signaling pathway (AID 743035; active = well fitted inhibition curve with a large enough effect in the signal ratio in the repeat runs, not every such curve was filed as active; inconclusive = weak or mixed curves, or effect the other way; inactive = no such curve, though single readings can be large or run the other way; the % refers to the signal ratio; also: potency is read from the fitted curve at half-maximal effect)
Androgen receptor (Homo sapiens), sequence (P10275 whole entry, looked up): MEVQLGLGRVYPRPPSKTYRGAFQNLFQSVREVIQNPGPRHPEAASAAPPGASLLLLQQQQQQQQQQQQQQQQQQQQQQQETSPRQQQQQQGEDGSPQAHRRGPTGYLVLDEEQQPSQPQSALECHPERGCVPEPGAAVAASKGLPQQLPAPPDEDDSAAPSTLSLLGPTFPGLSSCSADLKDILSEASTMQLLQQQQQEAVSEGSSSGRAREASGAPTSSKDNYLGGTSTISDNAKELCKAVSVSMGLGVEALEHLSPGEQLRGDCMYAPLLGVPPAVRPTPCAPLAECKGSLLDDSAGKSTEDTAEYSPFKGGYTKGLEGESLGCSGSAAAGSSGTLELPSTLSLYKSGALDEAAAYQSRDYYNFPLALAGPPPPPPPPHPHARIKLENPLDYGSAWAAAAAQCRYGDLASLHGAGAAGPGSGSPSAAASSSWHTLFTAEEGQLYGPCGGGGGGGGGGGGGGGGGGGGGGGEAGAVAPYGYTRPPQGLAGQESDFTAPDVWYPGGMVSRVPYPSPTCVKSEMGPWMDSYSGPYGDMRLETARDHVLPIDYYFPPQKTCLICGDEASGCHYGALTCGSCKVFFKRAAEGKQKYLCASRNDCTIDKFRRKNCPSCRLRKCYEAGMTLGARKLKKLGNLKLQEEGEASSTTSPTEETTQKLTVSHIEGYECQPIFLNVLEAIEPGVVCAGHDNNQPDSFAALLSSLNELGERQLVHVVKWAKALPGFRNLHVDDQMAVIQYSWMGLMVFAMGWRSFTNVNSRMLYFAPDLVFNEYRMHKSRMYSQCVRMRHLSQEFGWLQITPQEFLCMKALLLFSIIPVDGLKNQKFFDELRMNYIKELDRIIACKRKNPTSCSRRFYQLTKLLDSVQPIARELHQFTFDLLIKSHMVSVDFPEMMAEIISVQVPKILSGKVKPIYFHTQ
Outline: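 Antagonist mode: AR-bla HEK293 cells co-treated with test compounds and agonist R1881 for 16 h at 37C, 5% CO2. Beta-lactamase activity read as FRET fluorescence after 2 h room-temperature substrate loading.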

[17] = target: Androgen receptor (Homo sapiens) (UniProt P10275); assay: qHTS assay to identify small molecule agonists of the androgen receptor (AR) signaling pathway using the MDA cell line (AID 743040; also: nearly all actives have a fitted effect of over 20% in size; also: potency is read from the fitted curve at half-maximal effect)
Outline: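 Agonist activity is measured as luciferase luminescence in human MDA-kb2 cells whose MMTV reporter responds to both AR and GR. Compounds in DMSO incubate 16 h at 37C, 0% CO2, and ONE-Glo is read after 30 min.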

[18] = target: Androgen receptor (Homo sapiens) (UniProt P10275); assay: qHTS assay to identify small molecule antagonists of the androgen receptor (AR) signaling pathway using the MDA cell line (AID 743042)
Outline: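 MDA-kb2 cells (human breast carcinoma, stably carrying an MMTV-luciferase reporter responsive to AR and GR) were plated at 3,000 cells/well and preincubated 5 hr at 37C, then given compound plus R1881 agonist for 16 h. ONE-Glo luminescence was read.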

[19] = qHTS assay to identify small molecule antagonists of the androgen receptor (AR) signaling pathway using the MDA cell line - cell viability counter screen (AID 743041; also: nearly all actives have a fitted effect of over 45% in size; also: potency is read from the fitted curve at half-maximal effect)
Outline: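 qHTS viability read-out; MDA-kb2 AR-luc; R1881-stimulated; 16 h exposure at 37C, 0% CO2; CellTiter-Fluor, 30 min; fluorescence intensity.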

Measured: Potency

Cn1cc(C2=C(c3cn(C4CCN(Cc5ccccn5)CC4)c4ccccc34)C(=O)NC2=O)c2ccccc21
inactive: [1] | [2] | [3] | [4] | [5] | [6] | [7] | [8]

CC(C)Oc1cccc(NC(=O)c2ccccc2C(F)(F)F)c1
active: [2] 15.4 µM | [9] 15.4 µM | [3] 30.6 µM
inactive: [1] | [7] | [10] | [11] | [12] | [13] | [14]

c1ccc2c(c1)OCC(C1=NCCN1)O2 (centres undefined)
inactive: [1] | [8] | [11] | [13] | [15]
active: [2] 5.31 µM | [9] 7.5 µM | [3] 8.41 µM | [5] 7.5 µM | [6] 7.5 µM | Aromatase (Homo sapiens) 26.6 µM

Clc1ccc(CO/N=C(\Cn2ccnc2)c2ccc(Cl)cc2Cl)c(Cl)c1
active: [2] 13.3 µM | [3] 21.1 µM | [13] 11.9 µM | Aromatase (Homo sapiens) 2.66 µM
inactive: [1] | [4] | [15] | [14]

CC(C)CC(C)N (centres undefined)
inactive: [1] | [2] | [9] | [3] | [5] | [6] | [7] | [10] | [8] | [11] | [12] | [13] | [15] | Aromatase (Homo sapiens) | [14]

COC(=O)N(C(=O)N1CO[C@@]2(C(=O)OC)Cc3cc(Cl)ccc3C2=N1)c1ccc(OC(F)(F)F)cc1
active: [2] 6.63 µM | [3] 9.36 µM | [16] 6.69 µM | [18] 23.5 µM | [6] 11.8 µM | [10] 47.3 µM [cytotoxic]
inactive: [1] | [4] | [17] | [5] | [7] | [8] | [13] | [15] | [14]

CC(=O)[O-].[Tl+]
active: [2] 2.75 µM | [9] 1.73 µM | [3] 1.73 µM | Aromatase (Homo sapiens) 61.5 µM
inactive: [1] | [7] | [15] | [14]

O=[N+]([O-])O.O=[N+]([O-])O.[Cd]
active: [2] 43.3 µM | [9] 27.3 µM | [3] 61.1 µM
inactive: [1] | [8] | Aromatase (Homo sapiens)

CCCCOCN(C(=O)CCl)c1c(CC)cccc1CC
inactive: [1] | [17] | [19] | [8] | [11] | [13] | [15]
active: [2] 8.63 µM | [3] 9.69 µM | [18] 54.5 µM | [6] 61.1 µM | Aromatase (Homo sapiens) 61.1 µM

CC1(C)CC/C(=C/c2ccc(Cl)cc2)C1(O)Cn1cncn1 (centres undefined)
active: [2] 21.6 µM | [3] 55.2 µM | [17] 9.63 µM | [6] 54.2 µM
inactive: [1] | [7] | [10] | [8] | [11] | [12] | [13] | Aromatase (Homo sapiens) | [14]

CC(C)[C@H](C(=O)OC(C#N)c1cccc(Oc2ccccc2)c1)c1ccc(OC(F)F)cc1 (some centres undefined)
active: [2] 24.3 µM | [9] 34.4 µM | [3] 27.3 µM | [6] 54.5 µM
inactive: [1] | [5] | [7] | [8] | [15] | [14]

CC1CCC(C(C)C)C(OC(=O)c2ccccc2N)C1 (centres undefined)
inactive and 47.9 µM (active): [14]
inactive and 60.3 µM (active): Aromatase (Homo sapiens)
active: [3] 26.6 µM | [11] 7.56 µM [inconclusive] and 6.82 µM [inconclusive] | [12] 3.35 µM and 2.69 µM
inactive: [1] | [9] | [19] | [7] | [8] | [13] | [15]
23.7 µM (active) and inactive: [2]

O=[N+]([O-])c1cc([N+](=O)[O-])c2ccccc2c1
inactive: [1] | [4] | [17] | [6] | [7]
active: [2] 6.11 µM | [3] 7.52 µM

[Cl][Sb]([Cl])[Cl]
inactive: [1] | [2] | [9] | [7] | [8] | [15] | Aromatase (Homo sapiens) | [14]
active: [5] 17.2 µM

CCCCCCCCCCCCCC[P+](CCCCCC)(CCCCCC)CCCCCC (tested in a mixture with another compound)
active: [1] 2.75 µM | [2] 3.44 µM | [3] 3.06 µM | [4] 1.95 µM | [19] 4.33 µM | [5] 2.43 µM | [6] 1.54 µM | [10] 0.246 µM [inconclusive] | [8] 7.76 µM | [13] 2.73 µM | [15] 9.69 µM | Aromatase (Homo sapiens) 3.06 µM | [14] 6.11 µM

CCCN(CC)CC1COC2(CCC(C(C)(C)C)CC2)O1 (centres undefined)
active: [2] 5.45 µM | [9] 0.686 µM | [3] 1.22 µM
inactive: [1] | [19] | [7] | [10] | [8] | [11] | [12] | [13] | [15] | Aromatase (Homo sapiens) | [14]

CC1(C)C(/C=C(\Cl)C(F)(F)F)C1C(=O)OC(C#N)c1cccc(Oc2ccccc2)c1 (centres undefined)
inactive: [1] | [2] | [9] | [3] | [19] | [5] | [6] | [7] | [8] | [15] | Aromatase (Homo sapiens) | [14]

— PubChem BioAssay (Tox21)
